The values that follow come from PubChem BioAssay (Tox21).

Each structure is given as a SMILES string. Values without a mark were called inactive. Results filed as inconclusive are left out. Activity calls are given as the source filed them. Unless noted, the call rests on the fitted dose curve.

A short description of experiment [1]: qHTS assay to identify small molecule antagonists of the sonic hedgehog signaling (Shh) pathway (AID 1259369). Further: nearly all actives have a fitted effect of over 45% in size. The procedure, abridged: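 NIH/3T3-derived Gli1-Luc reporter cells plated 4 h, dosed with compound, then stimulated with conditioned medium for 24 h at 37 C. Firefly luciferase luminescence read after 30 min with detection reagent at room temperature.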

The nature of experiment [2]: qHTS assay to identify small molecule agonists of the androgen receptor (AR) signaling pathway in the presence of an antagonist - cell viability counter screen (AID 1259379; active means well fitted curve in the direction sought with a large enough effect in the repeat runs; an effect the other way counts as inactive or inconclusive;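 further: MDA-kb2 human breast cancer cells carrying an MMTV luciferase reporter; series mostly up to about 92 µM; nearly all actives have a fitted effect of over 25% in size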). The procedure, abridged: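 MDA-kb2 cells (MMTV-luciferase, AR/GR), 3,000/well, 5 h attachment, then 3.0 µM nilutamide (final) and compounds at 15 concentrations. Viability by CellTiter-Fluor fluorescence after 16 h at 37 °C, 0% CO2, in the reporter wells.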

A short description of experiment [3]: qHTS assay to identify small molecule antagonists of the estrogen receptor beta (ER-beta) signaling pathway - cell viability counter screen (AID 1259382; active means well fitted curve in the direction sought with a large enough effect in the repeat runs; an effect the other way counts as inactive or inconclusive;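 further: HEK293T cells carrying ER-beta-UAS-bla reporter stimulated with estradiol; series mostly up to about 92 µM; nearly all actives have a fitted effect of over 55% in size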). The procedure, abridged: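 ER-beta-UAS-bla HEK293T cells in 2% charcoal-stripped FBS medium, treated with compound plus 1 nM 17-beta-estradiol for 16 h at 37C. Viability read by CellTiter-Glo luminescence after 30 min at room temperature in the same wells.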

The nature of experiment [4]: qHTS assay to identify small molecule agonists or antagonists of the thyroid stimulating hormone receptor (TSHR) signaling pathway - wild type cell line counter screen (AID 1259384). Further: potency means the concentration at half of the fitted maximal effect. In a few lines:
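Counter screen in untransfected Hek293: compounds (15-point titration, triplicate) plus phosphodiesterase inhibitor Ro20-1724 added after 18 h plating; 30 min RT. Intracellular cAMP via competitive d2/cryptate immunoassay, 1 h incubation.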

Experiment [5] can be described thus: qHTS assay to identify small molecule agonists of the estrogen receptor alpha (ER-alpha) signaling pathway in the presence of an antagonist - cell viability counter screen (AID 1259386; active means well fitted curve in the direction sought with a large enough effect in the repeat runs; an effect the other way counts as inactive or inconclusive;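 further: series mostly up to about 92 µM; cells exposed to compounds for 22 h at 37 °C before the viability read; nearly all actives have a fitted effect of over 30% in size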). In a few lines:
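Cell viability in VM7Luc4E2 cells (endogenous full-length ER-alpha) measured by CellTiter-Fluor fluorescence in the same wells as the luciferase screen. Cells pre-cultured 5 days in charcoal-stripped serum, then treated 22 h with compounds at 15 concentrations plus 10.0nM ICI-182,780.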
(In general: Quantitative high-throughput screening tests each substance at several concentrations.)

The target in experiment [6] is Progesterone receptor (Homo sapiens) (UniProt P06401). The experiment can be described thus: qHTS assay to identify small molecule agonists of the progesterone receptor (PR) signaling pathway (AID 1346784). Further: nearly all actives have a fitted effect of over 30% in size. The procedure, abridged:
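PR-UAS-bla HEK 293T cells carrying a UAS-driven beta-lactamase reporter were seeded in medium with 2% charcoal-stripped FBS, preincubated 6 hr at 37C, then exposed to compounds in DMSO for 16 hr; agonism was read by LiveBLAzer B/G FRET fluorescence.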

The target is the same in experiment [7]. Put plainly: qHTS assay to identify small molecule antagonists of the progesterone receptor (PR) signaling pathway (AID 1346795; active means well fitted inhibition curve with a large enough effect in the signal ratio in the repeat runs, not every such curve was filed as active; the % refers to the signal ratio). In a few lines:
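PR-UAS-bla HEK293T cells carrying a UAS-driven beta-lactamase reporter were plated in medium with 2% charcoal-stripped FBS and rested 6 hr at 37C. Compounds were added with 1 nM R5020 (final) for 16 hr, then FRET substrate loaded 2 hr at room temperature.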

The nature of experiment [8]: qHTS assay to identify small molecule antagonists of the progesterone receptor (PR) signaling pathway - cell viability counter screen (AID 1346798; active means well fitted curve in the direction sought with a large enough effect in the repeat runs; an effect the other way counts as inactive or inconclusive; further: nearly all actives have a fitted effect of over 50% in size; further: potency means the concentration at half of the fitted maximal effect). In a few lines: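 PR-UAS-bla HEK293T cells in medium with 2% charcoal-stripped FBS were treated with compounds plus R5020 for 16 hr at 37C. Cell viability was then read by CellTiter-Glo luminescence after 30 min at room temperature in the same wells.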

The nature of experiment [9]: qHTS assay to identify small molecule agonists of the progesterone receptor (PR) signaling pathway - cell viability counter screen (AID 1346799). Further: nearly all actives have a fitted effect of over 45% in size. The procedure, abridged:
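PR-UAS-bla HEK293T cells, 3,000 per well in medium with 2% charcoal-stripped FBS, were preincubated 6 hr at 37C, then exposed to compounds for 16 hr; viability was read as CellTiter-Glo luminescence after 30 min at room temperature.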

Experiment [10] in a line: qHTS assay to identify small molecule agonists of the TGF-beta/Smad signaling pathway - cell viability counter screen (AID 1346829; active means well fitted curve in the direction sought with a large enough effect in the repeat runs; an effect the other way counts as inactive or inconclusive; further: top concentration of the series differs between compounds; nearly all actives have a fitted effect of over 45% in size). The procedure, abridged:
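Cytotoxicity counter screen: CellTiter-Glo luminescence (30 min, room temperature) measured in the SBE-bla HEK 293T reporter wells after 5 hr compound treatment at 37 C and the 2 hr substrate step.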

Experiment [11] is described as follows: qHTS assay to identify small molecule agonists of the TGF-beta/Smad signaling pathway (AID 1346859; active means well fitted activation curve with a large enough effect in the signal ratio in the repeat runs, not every such curve was filed as active; the % refers to the signal ratio; further: series mostly up to about 77 µM). The procedure, abridged: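 HEK 293T cells stably carrying a beta-lactamase reporter driven by the Smad binding element were seeded overnight, exposed to DMSO-dissolved compounds for 5 hr at 37 C, 5% CO2, then loaded with FRET substrate for 2 hr at room temperature.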

The target in experiment [12] is Androgen receptor (Homo sapiens) (UniProt P10275). The experiment can be described thus: qHTS assay to identify small molecule agonists of the androgen receptor (AR) signaling pathway in the presence of an antagonist (AID 1259381). Further: nearly all actives have a fitted effect of over 15% in size. The procedure, abridged: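 MDA-kb2 cells carrying MMTV-luciferase (AR/GR responsive), 3,000 cells/well, co-treated with 3.0 uM nilutamide final. Compounds at 15 concentrations, 16 hr at 37C without CO2. Luciferase luminescence read after 30 min with ONE-Glo.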
Sequence of Androgen receptor (Homo sapiens) (P10275 whole entry, looked up): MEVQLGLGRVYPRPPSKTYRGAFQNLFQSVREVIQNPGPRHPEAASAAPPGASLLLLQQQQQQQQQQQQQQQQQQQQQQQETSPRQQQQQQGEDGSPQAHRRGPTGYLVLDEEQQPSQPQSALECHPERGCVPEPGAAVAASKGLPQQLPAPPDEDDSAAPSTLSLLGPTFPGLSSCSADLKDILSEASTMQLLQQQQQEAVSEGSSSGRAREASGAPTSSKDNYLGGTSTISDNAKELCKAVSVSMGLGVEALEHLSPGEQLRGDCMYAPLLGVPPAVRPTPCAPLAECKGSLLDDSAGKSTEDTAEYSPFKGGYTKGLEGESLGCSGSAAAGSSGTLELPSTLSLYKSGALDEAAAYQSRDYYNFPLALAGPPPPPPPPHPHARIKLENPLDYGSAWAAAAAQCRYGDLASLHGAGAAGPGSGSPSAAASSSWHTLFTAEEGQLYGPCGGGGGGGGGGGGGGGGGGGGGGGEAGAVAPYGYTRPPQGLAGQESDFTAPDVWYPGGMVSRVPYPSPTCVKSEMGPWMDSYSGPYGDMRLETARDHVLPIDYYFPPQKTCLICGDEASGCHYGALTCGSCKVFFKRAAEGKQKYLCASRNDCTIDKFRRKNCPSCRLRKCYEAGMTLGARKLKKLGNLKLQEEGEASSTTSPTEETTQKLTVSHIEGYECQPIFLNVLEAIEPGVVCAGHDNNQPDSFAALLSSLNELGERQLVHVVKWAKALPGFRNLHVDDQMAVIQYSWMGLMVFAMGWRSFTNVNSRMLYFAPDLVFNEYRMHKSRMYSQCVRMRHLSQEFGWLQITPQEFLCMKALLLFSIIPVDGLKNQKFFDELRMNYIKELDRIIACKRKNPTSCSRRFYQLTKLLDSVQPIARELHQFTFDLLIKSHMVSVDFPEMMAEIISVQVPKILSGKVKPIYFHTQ

The target in experiment [13] is Estrogen receptor (Homo sapiens) (UniProt P03372). Put plainly: qHTS assay to identify small molecule agonists of the estrogen receptor alpha (ER-alpha) signaling pathway in the presence of an antagonist (AID 1259383). Further: top concentration of the series differs between compounds; nearly all actives have a fitted effect of over 15% in size. The procedure, abridged: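 VM7Luc4E2 cells express endogenous full-length ER-alpha with an ERE-luciferase reporter and were hormone-deprived for 5 days. Compounds at 15 concentrations were added with 10.0nM ICI-182,780 for 22hr at 37C. Luminescence was read with ONE-Glo.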
Sequence of Estrogen receptor (Homo sapiens) (P03372 whole entry, looked up): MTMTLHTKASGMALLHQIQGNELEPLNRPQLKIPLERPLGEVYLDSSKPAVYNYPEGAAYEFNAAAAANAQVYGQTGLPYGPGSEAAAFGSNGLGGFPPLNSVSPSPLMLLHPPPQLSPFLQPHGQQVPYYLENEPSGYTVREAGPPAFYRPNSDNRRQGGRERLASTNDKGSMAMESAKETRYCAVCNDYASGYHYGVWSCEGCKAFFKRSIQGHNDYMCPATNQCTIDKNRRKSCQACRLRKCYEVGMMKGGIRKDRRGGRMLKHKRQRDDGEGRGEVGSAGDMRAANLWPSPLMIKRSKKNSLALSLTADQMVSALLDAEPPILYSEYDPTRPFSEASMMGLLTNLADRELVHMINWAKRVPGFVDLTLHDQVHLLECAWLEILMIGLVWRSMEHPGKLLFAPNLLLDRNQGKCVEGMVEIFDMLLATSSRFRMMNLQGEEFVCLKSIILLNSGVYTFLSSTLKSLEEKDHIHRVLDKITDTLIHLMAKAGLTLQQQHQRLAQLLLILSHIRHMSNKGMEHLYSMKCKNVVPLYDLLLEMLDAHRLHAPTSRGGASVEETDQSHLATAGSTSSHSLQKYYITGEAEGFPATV

The target of experiment [14] is Thyrotropin receptor (Homo sapiens) (UniProt P16473). Put plainly: qHTS assay to identify small molecule antagonists of the thyroid stimulating hormone receptor (TSHR) signaling pathway (AID 1259385). Further: nearly all actives have a fitted effect of over 20% in size. The procedure, abridged: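 Antagonist mode: compound-treated TSHR-expressing HEK293 cells were stimulated with 1.5 ng/mL TSH (final) in presence of Ro20-1724 for 30 min at RT. HTRF cAMP detection after 1 h; each compound tested at 15 concentrations, triplicate.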
Sequence of Thyrotropin receptor (Homo sapiens) (P16473 whole entry, looked up): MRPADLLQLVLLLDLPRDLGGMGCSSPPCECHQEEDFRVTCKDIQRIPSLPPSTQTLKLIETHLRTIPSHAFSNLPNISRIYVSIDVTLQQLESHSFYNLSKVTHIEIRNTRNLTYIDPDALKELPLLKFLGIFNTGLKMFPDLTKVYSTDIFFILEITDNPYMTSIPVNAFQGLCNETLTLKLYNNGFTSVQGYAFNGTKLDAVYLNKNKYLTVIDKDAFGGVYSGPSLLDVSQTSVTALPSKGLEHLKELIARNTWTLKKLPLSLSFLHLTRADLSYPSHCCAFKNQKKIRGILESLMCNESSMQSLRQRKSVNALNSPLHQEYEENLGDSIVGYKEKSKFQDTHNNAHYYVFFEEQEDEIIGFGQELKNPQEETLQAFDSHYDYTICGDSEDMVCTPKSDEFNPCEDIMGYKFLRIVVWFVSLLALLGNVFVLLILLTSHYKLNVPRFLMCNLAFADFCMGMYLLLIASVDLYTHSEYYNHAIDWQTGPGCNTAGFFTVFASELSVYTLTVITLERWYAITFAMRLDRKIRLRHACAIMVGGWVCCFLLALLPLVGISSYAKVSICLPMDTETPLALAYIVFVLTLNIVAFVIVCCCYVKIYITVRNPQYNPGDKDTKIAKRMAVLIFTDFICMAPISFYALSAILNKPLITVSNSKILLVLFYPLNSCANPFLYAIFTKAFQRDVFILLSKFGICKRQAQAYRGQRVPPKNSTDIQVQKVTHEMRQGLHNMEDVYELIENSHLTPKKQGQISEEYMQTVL

Experiment [15] can be described thus: qHTS assay to identify small molecule antagonists of the TGF-beta/Smad signaling pathway - cell viability counter screen (AID 1346824; active means well fitted curve in the direction sought with a large enough effect in the repeat runs; an effect the other way counts as inactive or inconclusive; further: nearly all actives have a fitted effect of over 50% in size). The procedure, abridged:
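Cytotoxicity counter-screen run in the same wells as the beta-lactamase Smad reporter read: CellTiter-Glo luminescence after 30 min at room temperature. HEK 293T SBE-bla cells had 5 hr compound exposure at 37 C with TGF-beta1 (0.25 ng/mL stock).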

The target of experiment [16] is Thyrotropin-releasing hormone receptor (Homo sapiens) (UniProt P34981). Put plainly: qHTS assay to identify small molecule agonists of the thyrotropin-releasing hormone receptor (TRHR) signaling pathway (AID 1346891). Further: series mostly up to about 58 µM. The procedure, abridged:
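TRHR-expressing HEK293 cells were plated 18 h at 37 °C/5% CO2, loaded with calcium dye 2 h at 37 °C, then given compound in DMSO; fluorescence was read kinetically for 3 min at 1 s intervals.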

The nature of experiment [17]: qHTS assay to identify small molecule agonists of the estrogen receptor beta (ER-beta) signaling pathway - cell viability counter screen (AID 1259380; active means well fitted curve in the direction sought with a large enough effect in the repeat runs; an effect the other way counts as inactive or inconclusive; further: nearly all actives have a fitted effect of over 30% in size). In a few lines:
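ER-beta-UAS-bla HEK293T cells in medium with 2% charcoal-stripped FBS, pre-incubated 6 hr, then treated 16 hr at 37C. Cytotoxicity read in the same wells by CellTiter-Glo luminescence after 30 min at room temperature.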

In experiment [18] the target is Thyrotropin-releasing hormone receptor (Homo sapiens) (UniProt P34981). Put plainly: qHTS assay to identify small molecule antagonists of the thyrotropin-releasing hormone receptor (TRHR) signaling pathway (AID 1346877; active means well fitted inhibition curve with a large enough effect in the repeat runs, not every such curve was filed as active; further: series mostly up to about 51 µM). The procedure, abridged: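 TRHR-expressing HEK293 cells loaded with calcium dye for 2 h at 37 C; compounds pre-incubated 5 min at room temperature before TRH challenge at 1 nM final. Intracellular calcium fluorescence read kinetically for 3 min; 15 concentrations in triplicate.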
Sequence of Thyrotropin-releasing hormone receptor (Homo sapiens) (P34981 whole entry, looked up): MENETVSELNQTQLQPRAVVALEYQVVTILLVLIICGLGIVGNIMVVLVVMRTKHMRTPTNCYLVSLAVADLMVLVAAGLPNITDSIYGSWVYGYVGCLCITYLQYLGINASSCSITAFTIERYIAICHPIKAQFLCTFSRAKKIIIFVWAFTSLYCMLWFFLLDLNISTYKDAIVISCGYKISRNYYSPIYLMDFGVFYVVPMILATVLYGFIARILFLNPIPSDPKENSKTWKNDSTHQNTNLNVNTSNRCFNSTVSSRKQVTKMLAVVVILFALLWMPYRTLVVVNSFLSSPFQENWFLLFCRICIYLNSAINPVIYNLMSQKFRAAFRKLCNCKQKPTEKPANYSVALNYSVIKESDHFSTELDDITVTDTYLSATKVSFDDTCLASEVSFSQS

Sequence of Progesterone receptor (Homo sapiens) (P06401 whole entry, looked up): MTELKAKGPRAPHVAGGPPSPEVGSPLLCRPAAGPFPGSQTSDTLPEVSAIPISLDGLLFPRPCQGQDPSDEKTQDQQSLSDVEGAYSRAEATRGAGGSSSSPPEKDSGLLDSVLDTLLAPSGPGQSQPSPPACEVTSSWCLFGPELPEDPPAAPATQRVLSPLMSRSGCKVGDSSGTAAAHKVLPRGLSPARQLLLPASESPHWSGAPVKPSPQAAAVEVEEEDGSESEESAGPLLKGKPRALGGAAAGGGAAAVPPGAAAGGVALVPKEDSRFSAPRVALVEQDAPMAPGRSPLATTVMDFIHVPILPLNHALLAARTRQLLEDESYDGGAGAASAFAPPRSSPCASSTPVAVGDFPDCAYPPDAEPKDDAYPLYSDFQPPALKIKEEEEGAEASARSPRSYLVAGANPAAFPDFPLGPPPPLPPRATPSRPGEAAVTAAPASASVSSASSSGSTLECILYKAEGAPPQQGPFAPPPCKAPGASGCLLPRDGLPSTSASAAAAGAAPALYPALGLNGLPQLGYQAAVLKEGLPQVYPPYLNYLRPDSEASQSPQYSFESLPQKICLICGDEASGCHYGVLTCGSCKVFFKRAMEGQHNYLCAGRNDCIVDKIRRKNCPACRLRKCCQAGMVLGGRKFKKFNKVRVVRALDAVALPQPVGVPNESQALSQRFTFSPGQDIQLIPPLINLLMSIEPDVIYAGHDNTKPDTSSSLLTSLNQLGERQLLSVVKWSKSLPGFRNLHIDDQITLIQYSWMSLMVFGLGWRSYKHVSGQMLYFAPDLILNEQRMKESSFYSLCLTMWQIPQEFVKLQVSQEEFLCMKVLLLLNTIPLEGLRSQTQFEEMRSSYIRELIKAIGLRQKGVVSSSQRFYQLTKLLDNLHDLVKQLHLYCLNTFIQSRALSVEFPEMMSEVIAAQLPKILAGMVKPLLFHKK

In the case of `CC(=O)Nc1ccc(/C=N/NC(N)=S)cc1`, the Potency entry in experiment [1], in [2], in experiment [3], in experiment [4], in experiment [5] and in experiment [7] was “inactive” throughout. In addition, the Potency entry in [8], in experiment [9] and in experiment [10] was “inactive” in each case. The call in experiment [6] and in experiment [11] was inactive.

Consider `CCC(C)N(C)C(=O)c1cc2ccccc2c(-c2ccccc2Cl)n1` (stereo not given), for which the Potency entry in experiment [1], in [2], in experiment [12], in experiment [3], in experiment [13] and in experiment [4] was “inactive” throughout. The Potency result in [14], in experiment [5], in experiment [8], in experiment [9], in [15] and in [10] was “inactive” each time. For the same molecule, the Potency result in [16] was “inactive”. The molecule was called inactive in [6] and in experiment [11].

For the molecule `O=S(=O)(O)c1ccc(O)c2ncccc12`, the Potency entry in [1], in experiment [17], in experiment [3], in [13], in experiment [4] and in experiment [14] was “inactive” each time. Moreover, the Potency result in [5], in [9], in experiment [15] and in experiment [10] was “inactive” in each case. In addition, the result in experiment [6] and in experiment [11] was inactive.

As to `CCCCCCCCN(C)C`, the Potency result in [1], in experiment [2], in experiment [3], in [13], in experiment [4] and in experiment [14] was “inactive” in each case. Further, the Potency entry in experiment [5], in [7], in experiment [8], in [9], in [15] and in experiment [10] was “inactive” each time. In addition, the Potency entry in experiment [16] was “inactive”. Also, the molecule was classed as inactive in [6], in experiment [11] and in experiment [18].

As to `CC(C)NCC(O)c1cc(O)cc(O)c1` (stereo not given), the Potency entry in experiment [1], in experiment [2], in experiment [17], in [14], in [5] and in experiment [7] was “inactive” throughout. Moreover, the Potency entry in experiment [8], in [9], in experiment [15] and in [10] was “inactive” throughout. The Potency in experiment [4] is 8.1 µM (active). Also, the outcome in experiment [6] and in [11] was inactive.

As for `CC(C)c1ccc2c(C(C)C)cc(C(C)C)c(S(=O)(=O)O)c2c1`, the Potency result in experiment [1], in experiment [2], in experiment [12], in experiment [13], in experiment [4] and in experiment [14] was “inactive” each time. Further, the Potency result in experiment [5], in [7], in experiment [8], in experiment [9], in experiment [15] and in experiment [10] was “inactive” throughout. Besides, the Potency entry in experiment [16] was “inactive”. Moreover, the call in experiment [11] and in experiment [18] was inactive.

Consider `CC(C)NCC(O)COc1ccc(CC(N)=O)cc1` (stereo not given), for which the Potency entry in [1], in experiment [2], in experiment [3], in experiment [13], in experiment [4] and in [14] was “inactive” each time. Further, the Potency entry in experiment [7], in experiment [8], in experiment [9], in experiment [15], in experiment [10] and in experiment [16] was “inactive” each time. Besides, the outcome in [6] and in experiment [11] was inactive.

For the molecule `COc1ccc([C@@H]2Sc3ccccc3N(CCN(C)C)C(=O)[C@@H]2OC(C)=O)cc1`, the Potency entry in [1], in experiment [2], in [4], in [14], in experiment [5] and in experiment [7] was “inactive” throughout. For the same molecule, the Potency entry in experiment [15] and in experiment [10] was “inactive” each time. Besides, the molecule was classed as inactive in experiment [6] and in experiment [11]. Also, the Potency in experiment [8] is 21.1 µM (active).

As for `CC(=O)c1ccc2c(c1)[C@H](NC(=O)c1ccc(F)cc1)[C@@H](O)C(C)(C)O2`, the Potency result in experiment [1], in [2], in [3], in experiment [4], in experiment [14] and in [5] was “inactive” throughout. Also, the Potency entry in [7], in experiment [8], in [15], in experiment [10] and in experiment [16] was “inactive” throughout. The call in [6] and in experiment [11] was inactive.
